In the library only some 2.9% were active in any assay of this set; here they are far more common.
TRPML1 agonist – activates the human TRPML1 channel; activation, % (no concentration beside the values); TRPML1-expressing cells, Ca2+ dye fluorescence, FDSS; 410,000 tested, 0.12% active; Q9GZU1; AID 624414; in the data active means activation above about 50%; inconclusive means mostly about 30% to 49%
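In this qHTS format, compounds were pin-transferred onto Ca8-dye-loaded TRPML1-DL cells induced with Tet overnight, and intracellular Ca2+ fluorescence was recorded kinetically for 110 s after a 10 s baseline. A subsequent 4uM final 54-4 (EC80) addition followed by a second 110 s read served as the antagonist phase.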
D3 ag – activates the human D3 dopamine receptor; P35462; D3R DiscoveRx beta-arrestin cells, luminescence, 90 min; max activation, %; 410,000 tested, 0.58% active; in the data active means max activation above about 30%
Target sequence (P35462 whole entry, looked up): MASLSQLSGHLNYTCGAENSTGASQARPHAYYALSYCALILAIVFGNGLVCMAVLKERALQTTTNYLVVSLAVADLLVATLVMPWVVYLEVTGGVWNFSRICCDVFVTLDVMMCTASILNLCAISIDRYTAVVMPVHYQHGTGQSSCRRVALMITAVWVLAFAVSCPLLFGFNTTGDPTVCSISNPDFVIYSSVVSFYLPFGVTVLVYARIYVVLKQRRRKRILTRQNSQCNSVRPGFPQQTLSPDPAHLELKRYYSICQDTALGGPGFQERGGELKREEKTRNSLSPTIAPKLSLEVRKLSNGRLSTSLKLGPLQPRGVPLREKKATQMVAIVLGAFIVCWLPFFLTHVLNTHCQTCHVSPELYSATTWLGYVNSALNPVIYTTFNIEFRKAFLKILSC
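Cells at 1500/well, incubated overnight, then treated with pinned compounds (dopamine as control) for 90 min at 37 degrees C. DiscoveRx reagent added for 30 - 60 minutes at room temperature; luminescence read.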
D3 antag – blocks the human D3 dopamine receptor; D3R cells, DiscoveRx beta-arrestin luminescence, antagonist mode; stronger effect = lower value; 360,000 tested, 2.5% active; AID 652054; max response, negative = inhibition, %; in the data active means max response below about -50%; inconclusive means no clear call, values can overlap the other calls
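Cells plated overnight at 1500 cells/well, then exposed to library compounds with dopamine controls for 90 minutes at 37 degrees C. DiscoveRx reagent added for 30–60 minutes at room temperature; luminescence read, quantitative HTS format.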
TRPML1 blocker – blocks the human TRPML1 channel. 390,000 tested, 0.02% active. Q9GZU1. activity change, negative = inhibition, % (no concentration beside the values). TRPML1-inducible cells, Ca2+ dye fluorescence, FDSS; stronger effect = lower value; inhibition of EC80 agonist-evoked calcium signal; in the data active means activity change below about -50%; inconclusive means between about -30% and that limit;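 further: stimulus is agonist 54-4 at its EC80 concentration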
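Tet-induced TRPML1-DL cells loaded with Ca8 no-wash calcium dye were read kinetically on FDSS. Compound addition was followed by EC80 agonist 54-4 (4 uM final); inhibition was read over 110 s.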
Large screens that a line does not name were inactive; ! = a repeat was not active.

CCOC(=O)c1c(NC(=O)Cn2nnc3ccccc32)sc2c1CCC(C)C2 (configuration not stated)	D3 ag 33
CCOc1ccc(OCCN(C)Cc2ccccc2)cc1	D3 antag -83
C[S+](C)CCC(N)C(=O)O (configuration not stated)	none (no result: TRPML1 agonist, D3 antag, TRPML1 blocker)
O=C(CSc1nc2scc(-c3ccco3)c2c(=O)n1-c1ccccc1)N1CCOCC1	D3 ag 31
CCCCC(=O)Nc1nnc(S(=O)(=O)N(CC)c2ccccc2)s1	none
Cn1cccc1C(=O)NC(=O)COC(=O)c1ccc(S(C)(=O)=O)c([N+](=O)[O-])c1	D3 antag -77
COc1ccc(/C=C2/CCC(CN3CCOCC3)C2=O)cc1 (configuration not stated)	D3 antag -66.9
Cc1ccc(NC(=O)c2cccc(C(F)(F)F)c2)cc1NC(=O)c1[nH]cnc1C(N)=O	D3 ag 31
Cc1cc(C)c(NC(=O)Cn2c(=O)n(CCc3ccccc3)c(=O)c3ccccc32)c(C)c1	none (no result: D3 antag)
O=C(NCCc1ccccc1)c1ccc2c(c1)N(Cc1ccccc1)C(=O)c1ccccc1S2=O (configuration not stated)	none (no result: D3 antag)
COc1ccc(C(=O)NCC(c2ccco2)S(=O)(=O)c2cccs2)cc1 (configuration not stated)	none (no result: D3 antag)
CCN(CCCNC(=O)CSc1cc(=O)n(CC)c2ccccc12)c1cccc(C)c1	none (no result: D3 antag)
Brc1cccc[n+]1Cc1ccc(C[n+]2ccccc2Br)cc1	none (no result: D3 ag, D3 antag, TRPML1 blocker)
O=C(CCCn1c(=O)c2ccccc2n(Cc2ccc(F)cc2Cl)c1=O)NCCc1ccc(Cl)cc1	none (no result: D3 antag)
CN1CCN(c2nc(Nc3ccccc3)nc(N)c2[N+](=O)[O-])CC1	D3 antag -67
COc1cc(OC)c2c(C)cc(=O)oc2c1C(CCN1CCOCC1)c1ccc2c(c1)OCO2 (configuration not stated)	D3 antag -69.3
COc1cccc(NC(=O)CSc2nc3ccc(NC(=O)c4cccs4)cc3s2)c1	none (no result: D3 antag)
CCC(C)(C)n1nnnc1C(c1cc2cccc(C)c2[nH]c1=O)N1CCCC1 (configuration not stated)	none
COc1ccc(/C=C/c2ccccc2)cc1C1C2C=CCCC2(C)C(=O)N1Cc1ccccc1 (configuration not stated)	none (no result: D3 ag, D3 antag)
NC(c1csc(Nc2ccc(C(F)(F)F)cn2)n1)C1CCCCC1 (configuration not stated)	D3 antag -53 (no result: TRPML1 blocker)
CN(C(=O)CO)c1c(I)c(C(=O)NCC(O)CO)c(I)c(C(=O)NCC(O)CO)c1I (configuration not stated)	none (no result: TRPML1 agonist, D3 antag, TRPML1 blocker)
CN(C)CC/C=C1\c2ccc(F)cc2Sc2cc(F)c(Cl)cc21	D3 antag -101
C[C@H]1CNC(=O)c2c(C(=O)Nc3ccc(CNC(=O)OC(C)(C)C)cc3)ncn21	D3 ag 34 (no result: TRPML1 agonist, TRPML1 blocker)
Nc1nn(-c2ccccc2)nc1C(=O)OCc1ccccc1	D3 antag -65
NS(=O)(=O)c1ccc(-c2ccc(C=O)o2)cc1	none
COCCN1C[C@@H](CO)O[C@@H](n2cnc3c(N4CCN(C)CC4)ncnc32)C1	none (no result: TRPML1 blocker)
Cc1ccc(Nc2nc(=O)c3cccnc3s2)cc1	D3 antag -102
COc1ccc(-c2nc3scc(CCNS(=O)(=O)c4cccs4)n3n2)cc1	none (no result: D3 antag)
Cc1ccc(N2C(N)=C(C#N)C(c3ccsc3)C3=C2CC(C)(C)CC3=O)cc1 (configuration not stated)	TRPML1 agonist 57, D3 antag inconclusive
O=c1c(N2CCN(c3cccc(Cl)c3)CC2)csc2ccc(Cl)cc12	none (no result: D3 antag)
O=C(C[n+]1ccccc1)Nc1cc(C(F)(F)F)ccc1Cl	D3 antag -58.1
Cc1cc(-c2ccc(S(=O)(=O)Nc3cc(Cl)ccc3C)s2)on1	none (no result: D3 antag)
CCN(c1ccccc1)S(=O)(=O)c1ccc(N2CCN(c3ccc(OC)cc3)CC2)nc1	none
COc1ccc(-c2ccc(-c3nc4ccc(C)cn4c3NC3CCCCC3)cc2OC)cc1	D3 ag 55!
Cc1cccc(C)c1NC(=O)Cn1c(=O)n(Cc2ccco2)c(=O)c2ccc(C(=O)NC3CCCC3)cc21	none (no result: D3 antag)
CCOc1nc(NCCc2ccc(OC)c(OC)c2)nc(NC(C)(C)CO)n1	D3 antag -62
CCOc1cccc(OCCOCCN(C)Cc2ccccc2)c1	D3 antag -64
CC(=O)Nc1ccc(NC(=O)COC(=O)c2ccccc2OCc2cccc(Br)c2)cc1	none (no result: D3 ag, D3 antag, TRPML1 blocker)
COc1ccc(S(=O)(=O)c2cn(C)c3cc(N4CCOCC4)c(F)cc3c2=O)cc1	none (no result: D3 antag)
O=C(c1ccc(F)cc1)C1CCN(CCn2c(=O)[nH]c3ccccc3c2=O)CC1	D3 antag -51
C/C(=N/NC(=O)c1ccc(C(C)(C)C)cc1)c1ccccn1	D3 antag -115
Cc1ccccc1CCNC(=O)c1cc2cc(S(=O)(=O)N3CCCCC3)ccc2n1C	none (no result: D3 antag)
CCn1c(=O)c2c(nc3n2CCN3c2ccc(OC)cc2)n(C)c1=O	none (no result: D3 antag)
CCN1CCN(CCCNC(=O)c2cc3cc4ccc(OC)cc4nc3o2)CC1	none
COc1cc(-c2cc3nc(NCc4ccco4)ccn3n2)cc(OC)c1OC	D3 antag -75
COc1ccc(-c2ccc(OC)c([C@H]3[C@H]4C=CC[C@@H](C)[C@@H]4C(=O)N3Cc3ccccc3)c2)cc1C	none
COc1ccccc1N1CCN(Cc2ccc(-c3ccccc3[N+](=O)[O-])o2)CC1	D3 antag -86 (no result: TRPML1 agonist, TRPML1 blocker)
CO/N=C/c1ccc(N2CCN(C(=O)c3ccc(F)cc3)CC2)c([N+](=O)[O-])c1	none
CNC(=O)/C(C#N)=C/c1c(N2CCN(c3cccc(Cl)c3)CC2)nc2c(C)cccn2c1=O	D3 antag -57
CCn1c(O)c(C=Nc2ccccc2)sc1=S	none
O=C(OCn1ncc(Cl)c(Cl)c1=O)c1ccc(C(F)(F)F)cc1	D3 antag -85.3
COc1ccc(C(CNC(=O)c2oc3ccc(F)cc3c2C)N2CCCCC2)cc1 (configuration not stated)	D3 antag -104
Nc1cccc(-c2cn3ccsc3n2)c1	none (no result: D3 antag)
CC(NS(=O)(=O)c1ccc(Cl)c(Cl)c1)C(=O)Nc1cccnc1 (configuration not stated)	D3 antag -57
COc1ccc(C(CNC(=O)c2cccc(S(=O)(=O)Nc3ccccc3OC)c2)N2CCCC2)cc1 (configuration not stated)	D3 antag -65
Cc1ccc2nc(SCC(=O)OCc3ccccc3)nc(=O)n2c1	D3 antag -55.4

High-throughput results deposited in PubChem by National Center for Advancing Translational Sciences (NCATS).
